Test results as given in PMC5540273 (PLoS ONE, 2017).

What follows are compounds tested on MYLK4. Settings: concentration: 1 μM, replicates: in singlicate; n = 1.
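Further: KINOMEscan kinase panel screen.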

| SMILES | %Inh [%] |
| --- | --- |
| Cl.Nc1ncnc2occ(-c3ccc(NC(=O)Nc4cc(C(F)(F)F)ccc4F)cc3)c12 [SB-707548] | 26 |
| Fc1ccc(-c2ncn(CCCN3CCOCC3)c2-c2cccnc2)cc1 [SB-211743] | 0 |
| CCCCCc1nc2c(N)ncnc2n1CCCCC [SKF-97255] | 12 |
| c1ccc(-c2cc(-c3c[nH]nc3-c3ccccn3)ccn2)cc1 [GW576604] | 0 |
| COc1ccc(Nc2nccc(N3CCC(NC(=O)Nc4cccc(C(C)=O)c4)C3)n2)cc1 (stereo not drawn) [GSK1379731] | 0 |
| CCc1nc(-c2cccc(C)c2)c(-c2ccnc(NCc3ccccc3)c2)s1 | 0 |
| COC(=O)Nc1nc2cc(Oc3ccc(NC(=O)Nc4cc(F)ccc4F)cc3)ccc2[nH]1.Cl [GW701424] | 0 |
| CN1c2ccc(CNc3ccc(F)cc3)cc2-c2c(cnn2C)S1(=O)=O | 0 |
| O=C(NCCCN1CCOCC1)c1cccc(Nc2nccc(Nc3ccc(Oc4ccccc4)cc3)n2)c1 [GW663929] | 25 |
| N#Cc1c(N2CCOCC2)sc(-c2ccn[nH]2)c1-c1ccc(Cl)cc1 | 5 |
| O=C1Cc2cc(Nc3nc(NCc4cccc(S(=O)(=O)C(F)(F)F)c4)ncc3C(F)(F)F)ccc2N1 | 8 |
| [2H]C([2H])(c1cccc(C(F)(F)F)c1C)n1ccn2c(=O)nc(N3CCOCC3)cc12 [GSK2336394] | 0 |
| COc1cc2c(cc1OCCN1CCN(C)CC1)ncc1c3ccc(C#N)cc3[nH]c21 | 75 |
| O=c1cc(N2CCOCC2)nc2n(Cc3cccc(C(F)(F)F)c3)ccn12 [GSK2297543] | 2 |
| Nc1nccc(-c2c(-c3ccc(F)cc3)ncn2C2CCN(CC(F)(F)F)CC2)n1 [SB-236560] | 0 |
| CN(C(=O)c1ccc(-c2cc(-c3c[nH]nc3-c3ccccn3)ccn2)cc1)C1CCOCC1 [GW810083] | 0 |
| NCC(NC(=O)c1cc(-c2cn[nH]c2)c(-c2ccnc3[nH]ccc23)s1)c1ccccc1.O=C(O)C(F)(F)F.O=C(O)C(F)(F)F (stereo not drawn) [GSK1325775] | 100 |

| SMILES | %Inh [%] |
| --- | --- |
| COCCNC(=O)c1ccc(-c2cc(C(=O)NC3CC3)cc(F)c2C)cc1 [GW868318] | 5 |
| Fc1ccc(-c2nn3c(OCC(F)(F)F)cccc3c2-c2ccncc2)cc1 [GW514784] | 0 |
| C[C@@H](Oc1cc(-n2cnc3ccc(NC(=O)NC(C)(C)C)cc32)sc1C(N)=O)c1ccccc1Cl [GSK346294] | 1 |
| Cl.Oc1cccc(Nc2ccnc3cc(-c4ccncc4)ccc23)c1 [GW494601] | 0 |
| Cc1cn2c(=O)cc(N3CCOCC3)nc2n1Cc1cccc(Cl)c1Cl [GSK2334006] | 9 |
| Cc1cccc(-c2nc(-c3ccc(S(C)(=O)=O)cc3)sc2-c2ccncc2)c1 | 0 |
| Cc1cccc(-c2nc(Nc3ccc4ncsc4c3)c3ccccc3n2)n1 [GW867588] | 0 |
| NS(=O)(=O)c1cccc(-c2ccc3ncc(N4CCOCC4)nc3c2)c1 [GSK1535721] | 12 |
| O=c1cc(N2CCOCC2)nc2n(Cc3cccc4ccccc34)ccn12 [GSK2333389] | 0 |
| CN1c2ccc(NCc3ccc(F)cc3)cc2-c2c(cnn2C)S1(=O)=O | 0 |
| O=c1cc(N2CCOCC2)nc2n(Cc3cccc(Cl)c3Cl)c(C3CC3)nn12 [GSK2358994] | 0 |
| CSc1ccc(-c2cc3ncnc(SCC(=O)O)c3s2)cc1 | 9 |
| Cc1nnc(-c2ccc(C)c(-c3ccc(C(=O)Nc4ccc(NS(C)(=O)=O)cc4)cc3)c2)o1 [GW702865] | 8 |
| Cc1nnc(-c2ccc3occ(-c4ccc(C(C)O)cc4)c3c2)o1 (stereo not drawn) | 4 |
| O=C(Nc1cccc(-c2nn3ncccc3c2-c2ccnc(Nc3cccc(C(F)(F)F)c3)n2)c1)c1c(F)cccc1F [GSK299495] | 0 |
| Cc1ccc(C(=O)NCC(N)=O)cc1-n1c(C)cc(OCc2ccc(F)cc2F)c(Br)c1=O | 14 |
